From PubChem
The list is not random: actives were taken first. Their share in the collection is about 11%.
VACV Venus inh: vaccinia inhibition (Venus reporter). 0.46% of 330,000 active. Potency, µM (top dose mostly 36.5 µM), for inactives: at the top dose activity change, negative = inhibition, most hits filed as inhibitors. AID 720580. Vaccinia virus Venus reporter expression, fluorescence; calls by dose curve; tested in A549 cells; further: on the % scale 0 is the no-effect control and ±100 the full control effect; nearly all actives have a fitted effect of over 30% in size
Pf growth 96h: inhibits malaria parasite growth, 96 h. P. falciparum luciferase reporter growth, 96 h. Potency, µM (series often up to 28.7 µM), for inactives: top-dose activity change, negative = inhibition, usual class: inhibitors. AID 504834. 6.9% of 320,000 active; further: on the % scale 0 is the no-effect control and ±100 the full control effect
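Plates of compound plus infected erythrocytes (2% hematocrit, 0.05% parasitemia final) incubate 96 hours, 37 C, 5% CO2. Detection reagent added; reduced luminescence from the parasites' luciferase reporter flags inhibition.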
HCV inh: HCV inhibition; Huh7.5.1 HCVcc-Cre infection, luciferase reporter, 44 h; Potency, µM (series often up to 41.8 µM), without a hit: at the top dose activity change, negative = inhibition, actives largely listed as inhibitors; 3.4% of 340,000 active; further: on the % scale 0 is the no-effect control and ±100 the full control effect
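HCVcc-Cre virus at an moi near 0.5 was added right after compound to cells cultured 4 h from seeding (1,000 cells/well). Luciferase activity was determined 44 h later, 15 min after substrate addition at RT.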
Pf growth 48h: inhibits P. falciparum growth in the first generation, 48 h. P. falciparum luciferase growth in erythrocytes, 48 h. Potency, µM (titrated, usually from 28.7 µM), inactives show at the highest dose activity change, negative = inhibition, most hits filed as inhibitors. 5.9% of 310,000 active. AID 504832; further: on the % scale 0 is the no-effect control and ±100 the full control effect
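Here the parasites carry a stable luciferase gene and grow inside erythrocytes in Albumax-based RPMI medium with compound for one erythrocytic cycle. Activity is scored as loss of luminescent signal.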
NS1 inh: blocks influenza NS1 protein function; Potency, µM (top dose mostly 46.1 µM), without a hit: at the highest dose activity, positive = more growth; 0.4% of 270,000 active; AID 2326; calls by dose curve; further: actives are rising curves; nearly all actives have a fitted effect of over 50% in size
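OD600 was taken as the measure of yeast growth restored by compound in an NS1-expressing S. cerevisiae strain. Cells had been washed out of glucose medium and diluted 1:100 into galactose -URA medium, pH 6.0.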
VACV mCherry inh: vaccinia inhibition (mCherry reporter) | Vaccinia virus mCherry reporter infection, fluorescence | AID 720579 | 0.63% of 310,000 active | Potency, µM (titrated, usually from 36.5 µM), inactives show at the top dose activity change, negative = inhibition, actives largely listed as inhibitors; calls by dose curve; tested in A549 cells; further: on the % scale 0 is the no-effect control and ±100 the full control effect; nearly all actives have a fitted effect of over 35% in size
The depositor's hits bear a star; i = inactive; ? = inconclusive; . = no result given; ! = a repeat was not active; [ ] = another dose, or the depositor's remark. Unless noted, the call rests on the fitted dose curve; in most records, active means well fitted inhibition curve with a large enough effect; inconclusive means small, poorly fitted or top-dose-only effect, or another doubt; inactive means no such curve, though single readings can be large or run the other way. Potency means the concentration at half of the fitted maximal effect.

SMILES	VACV Venus inh	Pf growth 96h	HCV inh	Pf growth 48h	NS1 inh	VACV mCherry inh
COc1cccc(C(=O)NC2CC3CCCC(C2)N3Cc2ccc(C)cc2)c1 (stereo not drawn)	.	?	-23%	?	7%	.
CCOC(=O)N1CCN(S(=O)(=O)c2cc(OCC(=O)NC3CCCCC3)c(C)cc2Cl)CC1	.	0.66µM*	6%	.	-7%	.
Cc1ccc(S(=O)(=O)N2[C@@H](c3ccc(C#N)cc3)C(C(=O)O)=C[C@H]2CC2CCCC2)cc1	-3%	.	10%	.	.	-8%
COc1cccc(C(=O)NC2CC3CCCC(C2)N3CC(=O)Nc2ccccc2)c1 (stereo not drawn)	.	?	-24%	5.2µM*	-16%	.
Cc1c(N(CC(=O)O)S(=O)(=O)c2ccccc2)c(=O)n(-c2ccccc2)n1C	-2%	4.7µM*	29%	15%	4%	-14%
COc1cc(SC)ccc1C(=O)N(C)CC(=O)Nc1cccc2ccccc12	-10%	-7%	?	?	.	-16%
CCc1c(C#N)c(SCCC(=O)Nc2cccc(OC)c2)nc2c1C(=O)CC(C)(C)C2	-27%	.	10µM*	?	2%	.
CC(=O)/C(=N\Nc1ccccc1)Oc1ccc([N+](=O)[O-])cc1	.	10µM*	9%	9.3µM*	10%	.
Cc1c(C(=O)NCc2ccccc2)oc2c1-c1[nH]ncc1CC2	5%	.	.	.	.	0%
CCNc1ccc(Br)cc(C(=O)/C=C/c2ccc(Cl)cc2Cl)c1=O	.	-109%	8.9µM*	?	-22%	.
CCOC(=O)C1=C(C)N=C2SC(C)C(=O)N2C1c1cccc(F)c1 (stereo not drawn)	-9%	?	-15%	.	26%	-15%
CC1CC(C)CN(S(=O)(=O)c2cccc(C(=O)N3CCN(c4ccc(F)cc4)CC3)c2)C1 (stereo not drawn)	.	?	?	12µM*	.	.
O=C(CN1CCC(c2nc3ccccc3s2)CC1)NCc1cccs1	?	?	3.2µM*	-14%	-8%	-29%
COc1ccc(CNC(=O)c2cc3ccccc3o2)cc1OC	-17%	13µM*	?	-8%	-5%	2%
COc1ccc([C@H]2/C=C\CN(C(=O)C3CCCC3)[C@@H](C)C(=O)N2Cc2ccc(F)cc2)cc1	-3%	.	?	.	.	-7%
CCC(C)N(C(=O)COC(=O)CCc1c[nH]c2ccccc12)C1CCS(=O)(=O)C1 (stereo not drawn)	0%	-3%	17%	.	-3%	i
O=S(=O)(CCN1CCOCC1)c1ccc(Cl)cc1	?	.	11%	.	.	-22%
CCC(CO)[n+]1c(C)cc(/C=C2\Sc3ccccc3N2Cc2ccccc2)cc1C (stereo not drawn)	-30%	?	?	0.37µM*	-17%	i
O=C(NCc1nc2ccccc2[nH]1)C1=C[C@@H](c2ccc(Br)cc2)C[C@@H](OCc2ccc(CO)cc2)O1	?	?	?	?	4%	-8%
Nc1cc([N+](=O)[O-])cc2oc(-c3ccccc3)cc12	.	12%	10µM*	129%	2%	.
Cc1cc(=O)oc2c3c(cc(OCC(=O)NCc4ccco4)c12)OC(C)(C)CC3	-12%	8.3µM*	?	?	-22%	4%
COc1ccc(OCc2cc(C(=O)NC3CCc4ccccc43)no2)c(Cl)c1 (stereo not drawn)	-10%	10µM*	2%	-20%	4%	i
COc1cccc(-c2csc(N3CCN(C(=O)Nc4ccccc4Cl)CC3)n2)c1	-5%	17%	-22%	0%	13%	i
COc1ccc(-c2n[nH]c(=S)n2-c2ccccc2C)cc1	2%	-17%	-4%	-5%	-44%	-7%
O=C(Nc1ccc(NC(=S)NC(=O)c2ccccc2Cl)cc1)c1cccc(Cl)c1	-29%	.	25µM*	.	.	.
SMILES	VACV Venus inh	Pf growth 96h	HCV inh	Pf growth 48h	NS1 inh	VACV mCherry inh
CCN(CC)c1ccc(/C=c2\sc3nnc(-c4ccccc4Cl)n3c2=O)cc1	-1%	-5%	-15%	.	2%	i
COc1ccc(-c2csc(Nc3ncccc3C)n2)cc1	?	-27%	?	101%	15%	-9%
COc1ccc([N+](=O)[O-])cc1C(=O)NC1CCN(Cc2ccccc2)CC1	.	.	-6%	.	.	.
CCC(=O)NC(=S)Nc1ccc(N2CCN(C(=O)c3ccc(Cl)cc3)CC2)cc1	-21%	12µM*	?	?	-1%	-7%
Cc1nn2c(NCCCN3CCOCC3)c3c(nc2c1-c1ccccc1)CCC3	.	-28%	?	?	-5%	.
CC(C)c1ccc(S(=O)(=O)N2CCN(C(=O)CN3C(=O)NC4(CCCC4)C3=O)CC2)cc1	-6%	?	.	-9%	13%	-1%
CC(C)c1ccc(C2Sc3ccccc3NC3=C2C(=O)c2ccccc23)cc1 (stereo not drawn)	-19%	.	.	.	.	-14%
COCCOc1cc(N2C(=O)CSCC2=O)c(Cl)cc1Cl	-10%	?	22%	15%	-36%	-9%
NS(=O)(=O)c1ccc2c(c1)oc(=O)c1cc(S(N)(=O)=O)ccc12	-8%	0%	20%	-6%	3%	i
COc1ccc(CN(Cc2cccn2C)S(=O)(=O)c2ccc(C)cc2)cc1	-8%[7.34 µM]	?	-24%	?	-4%	-8%[7.34 µM]
COc1ccc(C(=O)NCCn2cc(SCC(=O)NCc3ccco3)c3ccccc32)cc1	-12%	-4%	-20%	?	7%	i
CCOC(=O)N1CCC(Nc2c(Nc3ccc(F)cc3)c(=O)c2=O)CC1	.	?	-14%	10µM*	-1%	.
O=C(N/N=C/c1cc([N+](=O)[O-])ccc1O)c1ccc(COc2ccc3c(c2)CCC3)o1	-15%	9.3µM*	-27%	?	7%	?
O=C(COC(=O)c1ccc(O)cc1)c1ccc(S(=O)(=O)N2CCCCC2)cc1	-13%	?	?	2.9µM*	.	-20%
CCc1ccc(NC(=O)C(=O)NCC(c2cccnc2)N2CCc3ccccc3C2)cc1 (stereo not drawn)	-29%	.	.	.	.	-24%
c1ccc2[nH]c(SCc3cn4cccnc4n3)nc2c1	0%	10%	7%	70%	-3%	-16%
COc1ccccc1CN1C[C@@H]2C[C@@H](c3[nH]c4ccc(C)cc4c3C)N3CCC[C@@]23C1=O	-15%	-14%	-14%	7.4µM*	1%	-24%
